# Reference: publication PMC7862700, “An all-to-all approach to the identification of sequence-specific readers for epigenetic DNA modifications on cytosine”
# Columns and labels:
# Experiment in all cases: DAPPL (digital affinity profiling via proximity ligation, sequencing); 10 mM Tris-HCl pH 7.5, 50 mM NaCl, 1 mM DTT, 4% glycerol, room temperature, 30 min; GST-TFs on glutathione beads, 16-mer random dsDNA library, 0.1% formaldehyde crosslink after washing; high values mean tight binding
# FLI1 = molecular target: T1, FLI1 (Homo sapiens, UniProt Q01543 1-452); details: protein: recombinant; tags: N-terminal GST; dsDNA, one strand shown
# T1 sequence: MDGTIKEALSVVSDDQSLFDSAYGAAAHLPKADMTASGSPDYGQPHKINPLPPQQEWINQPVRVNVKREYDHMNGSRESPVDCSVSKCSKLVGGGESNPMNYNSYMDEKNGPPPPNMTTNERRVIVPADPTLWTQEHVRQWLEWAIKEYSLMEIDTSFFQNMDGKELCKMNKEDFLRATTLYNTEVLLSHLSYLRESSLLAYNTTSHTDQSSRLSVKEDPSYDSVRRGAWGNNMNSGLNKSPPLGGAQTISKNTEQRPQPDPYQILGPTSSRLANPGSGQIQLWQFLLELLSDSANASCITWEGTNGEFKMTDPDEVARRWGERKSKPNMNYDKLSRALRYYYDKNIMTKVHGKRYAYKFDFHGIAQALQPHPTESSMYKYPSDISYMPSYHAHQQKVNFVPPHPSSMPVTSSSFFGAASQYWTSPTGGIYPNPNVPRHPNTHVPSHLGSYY
# In short: (§1)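 Yeast served to express human transcription factors as GST fusions, which were then captured on glutathione beads and labelled with DNA barcodes. Pooled with a tag-only sample, they were incubated with 200 nmole of a 16-mer random double-stranded DNA library for 30 min at room temperature in Tris/NaCl/DTT/glycerol buffer, washed, crosslinked with 0.1% formaldehyde, ligated by proximity, amplified by PCR and sequenced. Dividing each hexamer's read frequency for a factor by its frequency for the tag-only sample gives the binding signal.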
# ELK1 = molecular target: T2, ELK1 (Homo sapiens, UniProt P19419 1-428); details: protein: recombinant; tags: N-terminal GST; dsDNA, one strand shown
# T2 sequence: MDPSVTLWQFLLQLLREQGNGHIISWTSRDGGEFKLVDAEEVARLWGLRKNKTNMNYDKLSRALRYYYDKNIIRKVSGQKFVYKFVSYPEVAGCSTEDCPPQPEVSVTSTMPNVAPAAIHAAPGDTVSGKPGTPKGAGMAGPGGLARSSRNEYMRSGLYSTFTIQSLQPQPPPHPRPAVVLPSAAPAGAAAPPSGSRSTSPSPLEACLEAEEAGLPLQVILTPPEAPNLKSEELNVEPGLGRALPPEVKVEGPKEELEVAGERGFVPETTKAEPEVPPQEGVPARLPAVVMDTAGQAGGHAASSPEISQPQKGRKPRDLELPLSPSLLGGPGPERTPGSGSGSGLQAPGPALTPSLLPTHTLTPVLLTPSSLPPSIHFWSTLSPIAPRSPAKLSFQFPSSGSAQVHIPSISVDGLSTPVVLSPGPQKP
# In short: as §1
# GABPA = molecular target: T3, GABPA (Homo sapiens, UniProt Q06546 1-454); details: protein: recombinant; tags: N-terminal GST; dsDNA, one strand shown
# T3 sequence: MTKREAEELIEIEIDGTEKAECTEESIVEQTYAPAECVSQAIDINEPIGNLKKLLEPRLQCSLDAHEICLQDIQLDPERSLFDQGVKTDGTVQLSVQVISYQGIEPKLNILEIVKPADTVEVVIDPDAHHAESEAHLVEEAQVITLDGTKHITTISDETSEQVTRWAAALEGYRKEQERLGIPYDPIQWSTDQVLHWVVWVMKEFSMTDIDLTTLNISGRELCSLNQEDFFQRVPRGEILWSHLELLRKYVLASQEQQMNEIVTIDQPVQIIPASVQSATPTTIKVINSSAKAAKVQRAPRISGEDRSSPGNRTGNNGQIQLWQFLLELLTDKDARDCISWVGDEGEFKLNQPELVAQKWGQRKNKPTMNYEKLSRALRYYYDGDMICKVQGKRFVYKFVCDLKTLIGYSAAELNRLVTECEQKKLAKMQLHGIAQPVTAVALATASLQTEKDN
# In short: as §1
# ERG = molecular target: T4, ERG (Homo sapiens, UniProt P11308 1-479); details: protein: recombinant; tags: N-terminal GST; dsDNA, one strand shown
# T4 sequence: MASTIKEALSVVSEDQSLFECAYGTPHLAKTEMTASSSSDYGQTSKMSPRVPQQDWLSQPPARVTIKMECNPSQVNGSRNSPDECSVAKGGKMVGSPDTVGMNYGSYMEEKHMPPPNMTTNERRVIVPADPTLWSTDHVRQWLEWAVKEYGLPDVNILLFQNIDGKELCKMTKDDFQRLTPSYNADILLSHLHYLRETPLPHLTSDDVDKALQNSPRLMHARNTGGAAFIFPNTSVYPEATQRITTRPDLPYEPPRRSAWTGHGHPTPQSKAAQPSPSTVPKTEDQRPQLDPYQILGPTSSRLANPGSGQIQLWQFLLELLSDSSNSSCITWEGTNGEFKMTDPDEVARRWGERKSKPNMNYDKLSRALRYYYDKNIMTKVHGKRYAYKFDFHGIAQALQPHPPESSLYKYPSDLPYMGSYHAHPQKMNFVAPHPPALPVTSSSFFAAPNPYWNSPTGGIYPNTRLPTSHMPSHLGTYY
# In short: as §1
# ELF1 = ELF1 (Homo sapiens, UniProt P32519 1-619); details: protein: recombinant; tags: N-terminal GST; dsDNA, one strand shown
# Sequence of ELF1 (P32519 whole entry): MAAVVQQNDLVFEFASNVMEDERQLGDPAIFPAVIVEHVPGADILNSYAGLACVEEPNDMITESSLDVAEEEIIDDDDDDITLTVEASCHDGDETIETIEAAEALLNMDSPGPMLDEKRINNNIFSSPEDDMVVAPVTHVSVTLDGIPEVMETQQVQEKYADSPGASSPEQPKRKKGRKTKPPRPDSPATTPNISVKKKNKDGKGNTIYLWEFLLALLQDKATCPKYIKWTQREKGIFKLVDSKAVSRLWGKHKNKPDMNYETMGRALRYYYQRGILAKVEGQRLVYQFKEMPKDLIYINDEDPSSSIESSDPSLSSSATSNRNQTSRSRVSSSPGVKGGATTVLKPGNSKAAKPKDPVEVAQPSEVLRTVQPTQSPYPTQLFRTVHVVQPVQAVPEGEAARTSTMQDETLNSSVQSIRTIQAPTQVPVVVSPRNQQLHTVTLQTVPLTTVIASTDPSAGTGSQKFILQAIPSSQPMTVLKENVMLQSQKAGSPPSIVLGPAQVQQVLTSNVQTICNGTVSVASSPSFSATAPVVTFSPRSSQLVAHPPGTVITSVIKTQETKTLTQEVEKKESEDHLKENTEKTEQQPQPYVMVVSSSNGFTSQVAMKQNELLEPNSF
# In short: as §1
# EHF = molecular target: T5, EHF (Homo sapiens, UniProt Q9NZC4 1-300); details: protein: recombinant; tags: N-terminal GST; dsDNA, one strand shown
# T5 sequence: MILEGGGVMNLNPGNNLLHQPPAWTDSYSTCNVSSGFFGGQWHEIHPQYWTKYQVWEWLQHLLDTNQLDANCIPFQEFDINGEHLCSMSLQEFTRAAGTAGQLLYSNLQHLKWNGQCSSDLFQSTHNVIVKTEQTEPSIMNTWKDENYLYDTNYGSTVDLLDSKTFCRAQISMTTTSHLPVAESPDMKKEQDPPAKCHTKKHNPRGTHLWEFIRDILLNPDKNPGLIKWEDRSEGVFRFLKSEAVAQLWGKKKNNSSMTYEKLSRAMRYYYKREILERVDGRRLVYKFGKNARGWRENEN
# In short: as §1
# SPI1 = SPI1 (Homo sapiens, UniProt P17947 1-270); details: protein: recombinant; tags: N-terminal GST; dsDNA, one strand shown
# In short: as §1
# SPIB = SPIB (Homo sapiens, UniProt Q01892 1-262); details: protein: recombinant; tags: N-terminal GST; dsDNA, one strand shown
# Sequence of SPIB (Q01892 whole entry): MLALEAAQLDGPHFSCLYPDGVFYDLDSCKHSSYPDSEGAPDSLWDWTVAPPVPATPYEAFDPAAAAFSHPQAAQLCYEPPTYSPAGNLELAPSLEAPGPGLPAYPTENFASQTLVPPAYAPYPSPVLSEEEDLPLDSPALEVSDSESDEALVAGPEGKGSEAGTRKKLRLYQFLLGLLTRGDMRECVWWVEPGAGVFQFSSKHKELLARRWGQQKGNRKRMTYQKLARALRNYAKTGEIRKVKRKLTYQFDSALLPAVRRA
# In short: as §1
# ELK3 = molecular target: T6, ELK3 (Homo sapiens, UniProt P41970 1-407); details: protein: recombinant; tags: N-terminal GST; dsDNA, one strand shown
# T6 sequence: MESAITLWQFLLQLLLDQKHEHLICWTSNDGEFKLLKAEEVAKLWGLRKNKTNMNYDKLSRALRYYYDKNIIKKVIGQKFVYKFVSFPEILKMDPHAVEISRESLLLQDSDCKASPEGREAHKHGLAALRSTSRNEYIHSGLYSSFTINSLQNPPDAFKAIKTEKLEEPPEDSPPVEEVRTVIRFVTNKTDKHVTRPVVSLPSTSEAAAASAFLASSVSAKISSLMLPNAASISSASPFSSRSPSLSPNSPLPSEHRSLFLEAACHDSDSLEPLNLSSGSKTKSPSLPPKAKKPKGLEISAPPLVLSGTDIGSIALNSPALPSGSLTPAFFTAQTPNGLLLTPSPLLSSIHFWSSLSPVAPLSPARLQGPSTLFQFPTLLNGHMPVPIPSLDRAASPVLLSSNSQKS
# In short: as §1
# FEV = molecular target: T7, FEV (Homo sapiens, UniProt Q99581 1-238); details: protein: recombinant; tags: N-terminal GST; dsDNA, one strand shown
# T7 sequence: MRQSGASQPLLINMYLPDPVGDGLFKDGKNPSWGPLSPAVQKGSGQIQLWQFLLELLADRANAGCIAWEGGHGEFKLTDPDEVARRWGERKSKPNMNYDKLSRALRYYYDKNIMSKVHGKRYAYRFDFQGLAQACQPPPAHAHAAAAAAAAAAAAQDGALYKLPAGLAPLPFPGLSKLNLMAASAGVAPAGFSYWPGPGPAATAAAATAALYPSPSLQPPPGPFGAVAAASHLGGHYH
# In short: as §1
# ETV5 = ETV5 (Homo sapiens, UniProt P41161 1-510); details: protein: recombinant; tags: N-terminal GST; dsDNA, one strand shown
# Sequence of ETV5 (P41161 whole entry): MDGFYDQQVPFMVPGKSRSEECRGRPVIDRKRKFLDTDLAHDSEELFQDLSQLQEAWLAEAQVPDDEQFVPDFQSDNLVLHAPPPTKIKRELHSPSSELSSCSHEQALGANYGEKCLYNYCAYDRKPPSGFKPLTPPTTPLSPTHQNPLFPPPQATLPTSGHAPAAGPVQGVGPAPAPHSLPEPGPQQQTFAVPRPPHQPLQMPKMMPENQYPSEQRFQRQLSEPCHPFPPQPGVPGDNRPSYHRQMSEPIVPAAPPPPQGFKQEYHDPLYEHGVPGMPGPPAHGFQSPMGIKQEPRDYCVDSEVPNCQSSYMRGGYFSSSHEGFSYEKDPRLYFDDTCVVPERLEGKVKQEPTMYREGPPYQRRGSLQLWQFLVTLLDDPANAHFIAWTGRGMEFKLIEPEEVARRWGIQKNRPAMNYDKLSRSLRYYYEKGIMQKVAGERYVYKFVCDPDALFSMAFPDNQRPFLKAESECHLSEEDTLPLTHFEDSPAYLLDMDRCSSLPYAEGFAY
# In short: as §1
# HSF1 = HSF1 (Homo sapiens, UniProt Q00613 1-529); details: protein: recombinant; tags: N-terminal GST; chain copies: 3; dsDNA, one strand shown
# Sequence of HSF1 (Q00613 whole entry): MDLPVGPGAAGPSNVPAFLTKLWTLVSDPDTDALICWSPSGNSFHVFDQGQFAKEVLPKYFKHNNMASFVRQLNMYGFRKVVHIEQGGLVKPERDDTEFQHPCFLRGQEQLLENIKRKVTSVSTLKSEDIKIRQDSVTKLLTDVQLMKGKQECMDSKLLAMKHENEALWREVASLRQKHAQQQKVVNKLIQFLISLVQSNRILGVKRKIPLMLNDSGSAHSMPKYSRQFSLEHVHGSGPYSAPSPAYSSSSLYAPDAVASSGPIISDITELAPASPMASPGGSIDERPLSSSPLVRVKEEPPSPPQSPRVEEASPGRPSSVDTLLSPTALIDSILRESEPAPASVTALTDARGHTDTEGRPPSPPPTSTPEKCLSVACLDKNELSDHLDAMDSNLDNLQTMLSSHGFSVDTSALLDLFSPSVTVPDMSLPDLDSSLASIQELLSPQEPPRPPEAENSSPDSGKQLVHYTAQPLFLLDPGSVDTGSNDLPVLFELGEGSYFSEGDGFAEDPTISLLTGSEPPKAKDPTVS
# In short: as §1
# SPIC = molecular target: T8, SPIC (Homo sapiens, UniProt Q8N5J4 1-248); details: protein: recombinant; tags: N-terminal GST; dsDNA, one strand shown
# T8 sequence: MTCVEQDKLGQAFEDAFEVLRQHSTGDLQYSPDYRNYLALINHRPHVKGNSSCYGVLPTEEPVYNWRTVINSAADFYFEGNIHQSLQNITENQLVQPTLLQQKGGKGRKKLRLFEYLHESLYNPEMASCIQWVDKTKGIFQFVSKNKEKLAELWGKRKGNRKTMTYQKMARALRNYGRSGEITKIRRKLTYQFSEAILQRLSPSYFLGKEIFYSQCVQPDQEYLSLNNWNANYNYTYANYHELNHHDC
# In short: as §1
# ELF4 = ELF4 (Homo sapiens, UniProt Q99607 1-663); details: protein: recombinant; tags: N-terminal GST; dsDNA, one strand shown
# Sequence of ELF4 (Q99607 whole entry): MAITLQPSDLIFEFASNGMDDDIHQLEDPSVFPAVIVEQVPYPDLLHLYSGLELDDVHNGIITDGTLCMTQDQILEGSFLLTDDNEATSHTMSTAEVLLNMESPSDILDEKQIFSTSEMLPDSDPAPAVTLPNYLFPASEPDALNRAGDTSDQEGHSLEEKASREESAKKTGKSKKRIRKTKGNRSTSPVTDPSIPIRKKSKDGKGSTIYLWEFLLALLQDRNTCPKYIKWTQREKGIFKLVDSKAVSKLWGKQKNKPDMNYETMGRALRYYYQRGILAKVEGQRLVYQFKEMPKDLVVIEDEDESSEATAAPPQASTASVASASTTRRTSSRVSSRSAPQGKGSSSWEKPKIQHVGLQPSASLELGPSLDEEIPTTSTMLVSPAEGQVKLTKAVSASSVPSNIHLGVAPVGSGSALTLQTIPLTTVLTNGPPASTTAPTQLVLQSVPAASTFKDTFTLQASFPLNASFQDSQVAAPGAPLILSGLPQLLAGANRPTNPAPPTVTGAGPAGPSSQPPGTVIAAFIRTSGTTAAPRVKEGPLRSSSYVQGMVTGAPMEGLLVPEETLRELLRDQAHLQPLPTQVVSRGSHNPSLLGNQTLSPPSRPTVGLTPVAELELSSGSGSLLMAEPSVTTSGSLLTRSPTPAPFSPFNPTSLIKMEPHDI
# In short: as §1
# ELK4 = molecular target: T9, ELK4 (Homo sapiens, UniProt P28324-2 1-405); details: protein: recombinant; tags: N-terminal GST; dsDNA, one strand shown
# T9 sequence: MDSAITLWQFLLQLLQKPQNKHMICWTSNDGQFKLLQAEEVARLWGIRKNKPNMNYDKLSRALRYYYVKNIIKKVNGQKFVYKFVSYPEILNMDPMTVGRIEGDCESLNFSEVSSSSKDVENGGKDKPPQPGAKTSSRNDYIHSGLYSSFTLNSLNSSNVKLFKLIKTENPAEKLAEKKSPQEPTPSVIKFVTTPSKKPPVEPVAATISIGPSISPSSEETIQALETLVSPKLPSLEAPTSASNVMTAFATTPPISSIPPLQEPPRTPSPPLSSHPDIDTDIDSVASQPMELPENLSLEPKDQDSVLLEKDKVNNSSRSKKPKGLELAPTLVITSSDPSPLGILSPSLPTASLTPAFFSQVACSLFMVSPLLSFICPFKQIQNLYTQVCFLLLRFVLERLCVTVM
# In short: as §1
# ETV2 = molecular target: T10, ETV2 (Homo sapiens, UniProt O00321 1-342); details: protein: recombinant; tags: N-terminal GST; dsDNA, one strand shown
# T10 sequence: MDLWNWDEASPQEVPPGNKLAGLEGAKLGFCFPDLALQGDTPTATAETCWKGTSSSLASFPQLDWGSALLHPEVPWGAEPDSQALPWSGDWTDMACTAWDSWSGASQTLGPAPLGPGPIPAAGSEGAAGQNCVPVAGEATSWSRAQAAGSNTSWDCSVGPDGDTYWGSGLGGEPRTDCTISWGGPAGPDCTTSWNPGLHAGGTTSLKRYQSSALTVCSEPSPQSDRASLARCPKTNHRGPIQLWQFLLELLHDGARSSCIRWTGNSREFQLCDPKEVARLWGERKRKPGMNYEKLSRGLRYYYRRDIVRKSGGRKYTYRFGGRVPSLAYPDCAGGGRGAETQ
# In short: as §1
# ELF3 = molecular target: T11, ELF3 (Homo sapiens, UniProt P78545 1-371); details: protein: recombinant; tags: N-terminal GST; dsDNA, one strand shown
# T11 sequence: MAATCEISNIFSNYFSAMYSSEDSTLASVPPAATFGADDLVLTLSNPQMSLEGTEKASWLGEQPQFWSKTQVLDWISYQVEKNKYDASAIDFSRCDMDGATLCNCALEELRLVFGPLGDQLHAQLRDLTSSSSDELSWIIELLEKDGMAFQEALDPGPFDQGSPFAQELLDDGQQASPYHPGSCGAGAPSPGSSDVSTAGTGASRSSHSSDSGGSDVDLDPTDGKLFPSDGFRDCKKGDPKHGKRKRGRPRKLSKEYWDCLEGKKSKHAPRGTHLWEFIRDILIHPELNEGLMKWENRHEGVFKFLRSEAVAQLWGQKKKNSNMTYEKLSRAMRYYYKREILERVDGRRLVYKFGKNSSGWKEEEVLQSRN
# In short: as §1
# CRX = CRX (Homo sapiens, UniProt O43186 1-299); details: protein: recombinant; tags: N-terminal GST; dsDNA, one strand shown
# Sequence of CRX (O43186 whole entry): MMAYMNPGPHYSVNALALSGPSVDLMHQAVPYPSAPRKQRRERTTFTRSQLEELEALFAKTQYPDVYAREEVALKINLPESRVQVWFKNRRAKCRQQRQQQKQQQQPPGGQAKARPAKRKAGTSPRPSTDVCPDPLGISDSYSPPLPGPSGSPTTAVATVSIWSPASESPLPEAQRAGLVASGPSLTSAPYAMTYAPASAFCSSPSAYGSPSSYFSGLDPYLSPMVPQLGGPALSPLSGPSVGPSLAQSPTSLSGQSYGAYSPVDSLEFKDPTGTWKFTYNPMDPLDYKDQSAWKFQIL
# In short: as §1
# ETV1 = ETV1 (Homo sapiens, UniProt P50549 1-477); details: protein: recombinant; tags: N-terminal GST; dsDNA, one strand shown
# Sequence of ETV1 (P50549 whole entry): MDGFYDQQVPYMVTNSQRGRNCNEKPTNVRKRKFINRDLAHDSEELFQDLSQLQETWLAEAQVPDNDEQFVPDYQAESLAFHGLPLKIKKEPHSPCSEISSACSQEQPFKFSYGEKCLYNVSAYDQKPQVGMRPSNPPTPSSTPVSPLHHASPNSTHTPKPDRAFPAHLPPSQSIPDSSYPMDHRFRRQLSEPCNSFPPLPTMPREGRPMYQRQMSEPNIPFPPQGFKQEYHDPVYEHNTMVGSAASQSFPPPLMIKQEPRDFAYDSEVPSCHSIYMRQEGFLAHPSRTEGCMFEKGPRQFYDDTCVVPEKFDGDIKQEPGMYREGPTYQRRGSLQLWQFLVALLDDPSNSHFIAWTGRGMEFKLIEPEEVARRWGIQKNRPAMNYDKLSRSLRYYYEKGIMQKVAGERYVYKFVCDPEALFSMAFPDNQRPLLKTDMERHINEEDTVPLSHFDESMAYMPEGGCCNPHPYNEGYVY
# In short: as §1
sequence,measurement,setting,value
GGCTTC,binding signal,FLI1,"1.68 fold enrichment (6-mer frequency, TF over GST control)"
same,binding signal,ELK1,"1.8 fold enrichment (6-mer frequency, TF over GST control)"
same,binding signal,GABPA,"1.57 fold enrichment (6-mer frequency, TF over GST control)"
same,binding signal,ERG,"1.79 fold enrichment (6-mer frequency, TF over GST control)"
same,binding signal,ELF1,"1.62 fold enrichment (6-mer frequency, TF over GST control)"
same,binding signal,EHF,"1.78 fold enrichment (6-mer frequency, TF over GST control)"
same,binding signal,SPI1,"1.65 fold enrichment (6-mer frequency, TF over GST control)"
same,binding signal,SPIB,"1.78 fold enrichment (6-mer frequency, TF over GST control)"
same,binding signal,ELK3,"1.81 fold enrichment (6-mer frequency, TF over GST control)"
same,binding signal,FEV,"1.77 fold enrichment (6-mer frequency, TF over GST control)"
same,binding signal,ETV5,"1.69 fold enrichment (6-mer frequency, TF over GST control)"
same,binding signal,HSF1,"1.45 fold enrichment (6-mer frequency, TF over GST control)"
same,binding signal,SPIC,"1.6 fold enrichment (6-mer frequency, TF over GST control)"
same,binding signal,ELF4,"1.55 fold enrichment (6-mer frequency, TF over GST control)"
same,binding signal,ELK4,"1.44 fold enrichment (6-mer frequency, TF over GST control)"
same,binding signal,ETV2,"1.76 fold enrichment (6-mer frequency, TF over GST control)"
same,binding signal,ELF3,"1.64 fold enrichment (6-mer frequency, TF over GST control)"
same,binding signal,CRX,"1.25 fold enrichment (6-mer frequency, TF over GST control)"
same,binding signal,ETV1,"1.6 fold enrichment (6-mer frequency, TF over GST control)"
